# Assay outcomes from PubChem.
# GRIN3A LBD mod = binders of NR3A ligand-binding domain, primary screen, biophysical, differential scanning fluorimetry, uHTS. Tm shift relative to glycine control, % at 25 µM. Glutamate receptor ionotropic, NMDA 3A (GRIN3A) ligand-binding domain. NR3A LBD differential scanning fluorimetry, Tm shift; 0% = protein alone, 100% = glycine-bound protein. AID 1259313, 2017. 2.5% of 340,000 active;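 active means melting temperature shift of at least 10% of the positive control shift, at one fixed dose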
# SMARCA2 act = SMARCA2 (BRM) function activators, primary screen, cell-based, luminescence, high throughput | MG213 cells, MMTV-luciferase reporter, dexamethasone, overnight | activation, % at 9.1 µM | 1% of 370,000 active; in the data active means activation above about 7.8%;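 further: 0% = vehicle wells and 100% = reference activator wells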
# Vif inh = HIV Vif self-association inhibitors, primary screen, imaging, HEK293T, single point; HEK293T cells, Vif self-association by quenched fluorescence, 24 h; inhibition, % at 7.49 µM; 0.35% of 340,000 active; in the data active means inhibition above about 50%, passing the limit was not always enough
# SKN-1 block = suppressors of acrylamide-induced Pgst-4::GFP reporter in worms, primary screen, SKN-1 inhibitor project, whole organism, uHTS, GFP/RFP fluorescence ratio, strain VP596 | C. elegans VP596 Pgst-4::GFP/RFP ratio, 24 h | inhibition, % at 21.8 µM | 0.49% of 360,000 active;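 active means interference check ratio from 0.5 to 1.5 plus GFP to RFP signal ratio inhibition reaching or exceeding a fixed threshold, cut at about 30% in these data, passing the limit was not always enough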
# NadD inh = inhibitors of S. aureus NadD, primary screen, biochemical, colorimetric, uHTS | Nicotinate-nucleotide adenylyltransferase NadD (Staphylococcus aureus N315) | purified NadD enzyme, colorimetric absorbance read-out | inhibition, % at 20 µM | 0.78% of 360,000 active | AID 602399, 2012; in the data active means inhibition above about 26%
# esBAF inh = Bmi1 luciferase reporter increase in mESCs, primary screen, esBAF inhibitor project, mouse ES cells, Bmi1 luciferase knock-in, single point; 24 h; 100% = twice the neutral-well signal; reporter increase, % at 12.5 µM; 2% of 350,000 active; AID 602393, 2012; in the data active means activation above about 40%;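 further: 0% = median of the plate's neutral control wells and 100% = double that signal; a rise in the Bmi1 reporter signal indicates esBAF inhibition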
# * marks the source's active call; other numbers are inactive results; ? = inconclusive; nt = no result given. A selection: hits, their analogues and other compounds. The true share with any hit is near 5.2%.
SMILES,GRIN3A LBD mod,SMARCA2 act,Vif inh,SKN-1 block,NadD inh,esBAF inh
CCCNC(=O)[C@@H]1[C@@H](CO)[C@@H]2Cn3c(ccc(-c4ccccc4OC)c3=O)[C@@H]2N1CC,nt,nt,nt,nt,nt,4
CCC(=O)Nc1cccc(-c2ccc(N3CCCCC3)nn2)c1,-2,6,21,1,1,-5
CCCC(=O)Nc1ccc2c(c1)OC[C@H](C)N(Cc1ccccc1F)C[C@@H](C)[C@H](OC)CN(C)C2=O,nt,nt,nt,nt,nt,0
C[C@H](NC(=O)C[C@H]1C=C[C@@H](NC(=O)C2CCC2)[C@H](CO)O1)c1ccccc1,nt,nt,nt,nt,nt,-7
O=C(CN1C(=O)NC2(CCCC2)C1=O)Nc1cc(S(=O)(=O)N2CCOCC2)ccc1OCC(F)(F)F,-2,1,0,40*,-2,nt
Cc1cccn2c(=O)c3cc(C(=O)N4CCCC(C)C4)sc3nc12 (stereo not given),-2,-2,-1,19,1,23
CCCNC(=O)Nc1ccc2c(c1)OC[C@@H](C)N(Cc1ccc(-c3ccccn3)cc1)C[C@@H](C)[C@@H](OC)CN(C)C2=O,nt,nt,nt,nt,nt,-5
CCOc1ccc(NS(=O)(=O)c2cc(NC(=O)c3ccc(C)cc3)ccc2Cl)cc1,15*,-4,-2,6,19,nt
COc1cc(NC(=O)c2cccs2)ccc1NC(=O)c1ccco1,-3,1,-1,3,-4,92*
C[C@H]1CN([C@@H](C)CO)C(=O)Cc2cc(N(C)C)ccc2O[C@@H]1CN(C)Cc1ccc2c(c1)OCO2,nt,nt,nt,nt,nt,0
O=C(Nc1ccc(F)cc1F)Nc1sccc1-c1nc2ccccc2s1,21*,0,21,13,2,-2
CN1CCN(/C=N/c2sc3c(c2C#N)CCCCC3)CC1,1,7,3,9,1,81*
CO[C@H]1CC[C@H]2CCOc3c(C#N)cccc3C(=O)N(C)[C@H](C)C(=O)N(C)C[C@H]1O2,nt,nt,nt,nt,nt,-1
COc1ccc(C2=NN(C(=O)c3ccccc3)C(c3cccc([N+](=O)[O-])c3)C2)cc1 (stereo not given),-3,-2,-5,4,-10,nt
COc1ccc(S(=O)(=O)N(C)C[C@@H]2Oc3ccc(NC(=O)Nc4ccc(F)cc4)cc3C(=O)N([C@@H](C)CO)C[C@@H]2C)cc1,nt,nt,nt,nt,nt,0
Cc1cc(C(=O)COC(=O)c2ccc(NC(=O)CC#N)cc2)c(C)n1CCc1ccc(F)cc1,10,-3,-13,9,24,0
CC(=O)Nc1ccc(C(=O)N/N=C/c2cccnc2)cc1,0,-4,9,-3,-1,-9
O=C1NCC2=C1C(c1ccc(Br)cc1)Nc1ccccc1N2 (stereo not given),-4,2,-8,7,6,58*
COc1ccc(S(=O)(=O)N(C)C[C@H]2Oc3cc(C4=CCCC4)ccc3S(=O)(=O)N([C@@H](C)CO)C[C@H]2C)cc1,nt,nt,nt,nt,nt,5
COc1ccc(NC(=O)CN(C)C(=O)C2(c3ccccc3)CCCC2)cc1,-2,-4,8,15,0,55*
COc1ccc(-c2csc(NC(=O)C3COc4ccccc4O3)n2)cc1OC (stereo not given),-8,-2,-6,-11,-1,-2
CN(Cc1c(C(=O)N/N=C/c2ccc(O)cc2)nnn1-c1nonc1N)c1ccccc1,24*,-2,2,22,-5,3
O=C(Nc1ccc(NC(=O)C2CC2)cc1)c1cccs1,17*,4,3,-10,1,39
CCC(c1nnnn1Cc1ccc2c(c1)OCO2)N1CCN(c2ccccc2)CC1 (stereo not given),4,-3,nt,-2,-4,-4
C[C@H]1CN([C@@H](C)CO)C(=O)c2cccc(NC(=O)c3ccc(-c4nccs4)cc3)c2O[C@@H]1CN(C)S(=O)(=O)c1ccc(F)cc1,nt,nt,nt,nt,nt,1
CCCCCCCSc1ncnc2[nH]ncc12,-12,-3,4,0,-9,70*
Cc1ccc(C(=O)CC(=O)c2ccccc2)cc1,34*,2,0,-11,-1,?
C[C@@H]1CN([C@H](C)CO)C(=O)c2cc(NS(=O)(=O)c3cccs3)ccc2O[C@H]1CN(C)Cc1ccc(C(F)(F)F)cc1,nt,nt,nt,nt,nt,1
